Measurements as given in PubChem BioAssay (NCATS).
Calls of active or inactive are those of the source. The call rests on the fitted dose curve; in most records, active means well fitted inhibition curve with a large enough effect; inconclusive means small, poorly fitted or top-dose-only effect; inactive means flat fitted curve, though single readings scatter.

Target: DNA dC->dU-editing enzyme APOBEC-3G (Homo sapiens) (UniProt Q9HC16)
Experiment: qHTS for inhibitors of Vif-A3G interactions: Validation (AID 588379); on activity change, negative = inhibition: 0% is about no effect
Settings: Vif-A3G protein interaction assay; series mostly up to 46.1 µM; activity change, negative = inhibition: at the top concentration
Description: The recent discovery and characterization of host restriction factors, which provide a potent defense to invading retroviruses, has provided new targets for antiviral drug development. APOBEC3G (A3G) and APOBEC3F (A3F) are potent cytidine deaminases that block HIV-1 replication; HIV-1 expresses the Vif protein, which counteracts A3G and A3F by binding to them and inducing their proteasomal degradation.
The Vif-A3G and Vif-A3F interactions provide two potential targets for development of small molecules which can interfere with the ability of Vif to degrade A3G or A3F. […] To identify inhibitors that can interfere with Vif mediated degradation of A3G and A3F, we have developed Hela cell lines that stably express A3G or A3F tagged with eYFP at the C-terminal end (A3G-eYFP or A3F-eYFP, respectively) and Vif. In the absence of an inhibitor, Vif induces degradation of A3G-eYFP and A3F-eYFP, and the cells are not fluorescent. In the presence of an inhibitor, it is expected that Vif will be unable to degrade A3G-eYFP and/or A3F-eYFP, resulting in an increase in yellow fluorescence. In this assays Vif A3G was screened against the Molecular Library Small Molecile Repository (MLSMR).
NIH Chemical Genomics Center [NCGC]
NIH Molecular Libraries Probe Centers Network [MLPCN]
Assay Submitter (PI): Vinay Pathak, National Cancer Institute
5 uL of 700 cells/well of A3G-YFP cells are dispensed into black, clear bottom plates. The plates are incubated overnight at 37 deg C. 23 nL of compounds are added by pintool. The plates are incubated overnight at 37 deg C and then read on the TTP Acumen (Ex 488/ Em 500-530).
Potency means the concentration at half of the fitted maximal effect.

DNA dC->dU-editing enzyme APOBEC-3G (Homo sapiens), sequence (Q9HC16 whole entry, looked up): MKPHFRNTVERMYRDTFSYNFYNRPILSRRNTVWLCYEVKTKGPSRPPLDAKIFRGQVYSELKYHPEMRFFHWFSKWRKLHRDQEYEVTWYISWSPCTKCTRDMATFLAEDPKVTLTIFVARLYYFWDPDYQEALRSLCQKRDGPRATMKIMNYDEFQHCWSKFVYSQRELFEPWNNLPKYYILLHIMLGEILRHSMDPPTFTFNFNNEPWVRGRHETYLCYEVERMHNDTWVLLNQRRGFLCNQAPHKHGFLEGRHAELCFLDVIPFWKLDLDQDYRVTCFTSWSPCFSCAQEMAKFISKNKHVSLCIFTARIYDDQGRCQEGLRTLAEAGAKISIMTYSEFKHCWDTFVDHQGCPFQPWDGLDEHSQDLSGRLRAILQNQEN

SMILES	activity change, negative = inhibition	Potency
CC(C)(C=O)Cc1cc(C(C)(C)C)c(O)c(C(C)(C)C)c1	-8.41% (inactive)	–
N[C@@H](CC(=O)O)C(=O)O	-2.52% (inactive)	–
O=C(O)[C@@H]1C[C@@H](C(=O)O)N1	5.16% (inactive)	–
C[C@@H](NC(=O)/C(C#N)=C/c1ccc(O)c(O)c1)c1ccccc1	-15.6% (inactive)	–
CCCCCCCC/C=C\CCCCCCCC(=O)NCCO	-2.01% (inactive)	–
Cc1cc(NC(=O)Nc2ccc3c(ccn3C)c2)sn1	0.281% (inactive)	–
Cn1cc(C2=C(c3ccc(Cl)cc3Cl)C(=O)NC2=O)c2ccccc21	–	2.99 µM (active)
CCC1C(=O)OCC1Cc1cncn1C (stereo not drawn)	–	inactive
CNCC[C@H](Oc1ccc(C(F)(F)F)cc1)c1ccccc1	-7.26% (inactive)	–
N[C@H](CCCP(=O)(O)O)C(=O)O	–	inactive
CC(C)NC[C@H](O)COc1cccc2[nH]ccc12	-2.42% (inactive)	–
N#C/C(=C\c1ccc(O)c(O)c1)C(=O)NCc1ccccc1	0.868% (inactive)	–
COC(=O)c1c(C)[nH]c(C)c1C(=O)c1ccccc1Cc1ccccc1	-1.93% (inactive)	–
N#C/C(=C\c1ccc(O)c(O)c1)C(=O)NCCCc1ccccc1	0.644% (inactive)	–
Oc1cc2c(cc1O)CN(C(=S)NCCc1ccc(Cl)cc1)CCC2	-0.362% (inactive)	–
O=c1[nH]c2cc([N+](=O)[O-])c([N+](=O)[O-])cc2[nH]c1=O	-0.834% (inactive)	–
CCCN(CC1CC1)c1nc(C)nc(Nc2c(Cl)cc(Cl)cc2Cl)c1Cl	-1.7% (inactive)	–

SMILES	activity change, negative = inhibition	Potency
O=C(Nc1ccccc1)c1cc([N+](=O)[O-])ccc1Cl	-12.7% (inactive)	–
CN1[C@@H]2CC[C@H]1CC(OC(=O)C(CO)c1ccccc1)C2 (stereo partly drawn)	2.47% (inactive)	–
C[N+]1(C)CCC(OC(=O)C(c2ccccc2)c2ccccc2)CC1	0.12% (inactive)	–
Cc1nc2sccn2c(=O)c1CCN1CCC(=C(c2ccccc2)c2ccc(F)cc2)CC1	0.891% (inactive)	–
CN1CCC[C@H]1c1cccnc1	-2.26% (inactive)	–
COc1cc(CNC(=O)CCCC/C=C/C(C)C)ccc1O	-2.07% (inactive)	–
Cc1ccc(O)c(N=Nc2ccccc2)n1	–	10.6 µM (active)
O=C(Nc1cccc(C(=O)Nc2ccc(S(=O)(=O)O)c3cc(S(=O)(=O)O)cc(S(=O)(=O)O)c23)c1)Nc1cccc(C(=O)Nc2ccc(S(=O)(=O)O)c3cc(S(=O)(=O)O)cc(S(=O)(=O)O)c23)c1	-0.139% (inactive)	–
O=C(O)c1cc(=O)c2c(Cl)cc(Cl)cc2[nH]1	3.89% (inactive)	–
COc1cc2c(CCNC(C)=O)c[nH]c2cc1Cl	3.45% (inactive)	–
O=C1C(SCCO)=C(SCCO)C(=O)c2ccccc21	–	4.73 µM (active)
C[C@@H](CN1CCC(Cc2ccccc2)CC1)[C@@H](O)c1ccc(O)cc1	-16.4% (inactive)	–
CC12C(=O)OC(=O)C1(C)C1CCC2O1 (stereo not drawn)	-11.9% (inactive)	–
O=C(O)c1cc(=O)c2ccccc2[nH]1	–	inactive
O=C(O)c1cc([N+](=O)[O-])ccc1NCCCc1ccccc1	-1.03% (inactive)	–
Clc1ccc(N2CCN(Cc3c[nH]c4ncccc34)CC2)cc1	4.61% (inactive)	–
